# Screening data from PubChem.
# Hits are enriched below; roughly 3.4% of the tested compounds scored in any of these assays.
# RGS12 GoLoco inh: inhibitors of human Gai1-RGS12 GoLoco interaction (red fluorophore) | P63096 | Gai1:RGS12 GoLoco peptide FP, rhodamine, 10 min | Potency, µM (top dose mostly 61.6 µM), inactives show at the highest dose activity, negative = inhibition, usual class: inhibitors | 0.44% of 230,000 active | AID 880; active = well fitted inhibition curve with a large enough effect, not every such curve was filed as active; inactive = no such curve, though single readings can be large or run the other way; note: nearly all actives have a fitted effect of over 30% in size
# Target sequence (P63096 whole entry, looked up): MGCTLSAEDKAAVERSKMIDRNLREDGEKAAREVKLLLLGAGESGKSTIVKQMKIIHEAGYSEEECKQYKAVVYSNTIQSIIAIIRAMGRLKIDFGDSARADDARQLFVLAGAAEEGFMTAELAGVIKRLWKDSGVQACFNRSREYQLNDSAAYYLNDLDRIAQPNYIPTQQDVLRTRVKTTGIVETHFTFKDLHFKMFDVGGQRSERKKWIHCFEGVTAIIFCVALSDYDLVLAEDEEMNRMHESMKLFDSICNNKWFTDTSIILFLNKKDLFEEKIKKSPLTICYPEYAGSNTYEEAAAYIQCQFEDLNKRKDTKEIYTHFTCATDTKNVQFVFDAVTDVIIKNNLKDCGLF
# KDM4E inh: inhibitors of human JMJD2E histone demethylase. JMJD2E catalytic domain, FDH-coupled NADH fluorescence (FDH is formaldehyde dehydrogenase). 1.6% of 230,000 active. B2RXH2. Potency, µM (top dose mostly 57.1 µM), for inactives: top-dose activity change, negative = inhibition, hits mostly inhibitors. AID 2147; active = well fitted inhibition curve with a large enough effect, not every such curve was filed as active; inconclusive = small, poorly fitted or top-dose-only effect, or another doubt; inactive = no such curve, though single readings can be large or run the other way;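 note: 0% = wells with enzyme and -100% = buffer wells without enzyme; nearly all actives have a fitted effect of over 50% in size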
# Target sequence (B2RXH2 1-337 limits assumed): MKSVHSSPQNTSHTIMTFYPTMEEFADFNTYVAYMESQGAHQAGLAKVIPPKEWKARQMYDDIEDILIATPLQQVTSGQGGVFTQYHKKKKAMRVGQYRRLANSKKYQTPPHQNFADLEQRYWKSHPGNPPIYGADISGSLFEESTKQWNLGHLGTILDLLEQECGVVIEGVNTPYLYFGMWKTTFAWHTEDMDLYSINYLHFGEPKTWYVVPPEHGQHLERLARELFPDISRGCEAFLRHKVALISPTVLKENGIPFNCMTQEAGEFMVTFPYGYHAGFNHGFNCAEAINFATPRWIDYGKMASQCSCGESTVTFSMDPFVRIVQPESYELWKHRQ
# Tau FP inhib: blocks human tau fibril formation measured by polarization; K18 P301L tau heparin fibrillization, Alexa594 FP, 6 h; Potency, µM (doses to about 57.7 µM), for the others: at the highest dose activity, negative = inhibition, usual class: inhibitors; 0.39% of 280,000 active; AID 1468; note: nearly all actives have a fitted effect of over 55% in size
#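 Compound effects on tau fibrillization are measured by Alexa 594 fluorescence polarization (ex 555, em 632 nm). K18 P301L tau is used at 15 uM with 0.24 uM labeled tracer, and 20 uM heparin induces aggregation over 6 hr at 37 C.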
# Tau ThT inhib: tau fibrillization inhibition (ThT binding). P10636. recombinant tau K18 P301L, heparin-induced fibrillization, ThT fluorescence. Potency, µM (series often up to 57.4 µM), for the others: at the top dose activity, negative = inhibition, hits mostly inhibitors. 2.1% of 270,000 active. AID 1460; note: nearly all actives have a fitted effect of over 55% in size
#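 ThT emission at 510 nm, taken 1 hr after adding 30 uM dye, quantifies aggregates formed when 20 uM heparin acts on human tau K18 P301L for 6 hr at 37 C.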
# Tau fluor counter: counter-screen for tau fibril formation inhibitors; Potency, µM (titrated, usually from 57.7 µM), without a hit: at the top dose activity change, negative = decrease; AID 1463; 0.93% of 280,000 active; tau K18 P301L (four-repeat tau fragment) Alexa594 fluorescence, heparin fibrillization; note: nearly all actives have a fitted effect of over 55% in size
#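 Human K18 P301L tau (15 uM unlabeled plus 0.24 uM Alexa 594-labeled, final) in 100 mM sodium acetate pH 7 was mixed with compound and 20 uM heparin and incubated 6 hr at 37 C.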
# An asterisk follows results filed as active; i = inactive; ? = inconclusive; . = no result given; [ ] = dose if it differs, or a comment. Unless noted, calls come from the whole dose curve; as a rule, active = well fitted curve in the direction sought with a large enough effect; inconclusive = small, poorly fitted or top-dose-only effect, or another doubt; inactive = no such curve, though single readings can be large; an effect the other way counts as inactive or inconclusive. Unless noted, % is set by controls: 0 for no effect and ±100 for the full control effect; potency is the fitted concentration of half-maximal effect.
SMILES,RGS12 GoLoco inh,KDM4E inh,Tau FP inhib,Tau ThT inhib,Tau fluor counter
CC(=O)c1cccc(NC(=O)c2ccc3nc(C(C)C)oc3c2)c1,.,.,4%,-1%,7%
CCCCOc1ccc(C(=O)Nc2ccc(N3CCN(C(=O)C(C)C)CC3)cc2)cc1,-5%,?,-1%,2µM*,-26%
O=C(/C=C/c1ccc(F)cc1)c1ccc(N2CCOCC2)cc1,-4%,-12%,-12%,?,-20%
O=S(=O)(NCc1ccc(F)cc1)c1ccc2[nH]c3c(c2c1)CCCCC3,.,.,-5%,-1%,16µM*[quencher]
CC(C)C(C)(C#N)NC(=O)CSc1nc2scc(-c3ccco3)c2c(=O)n1-c1ccccc1 (stereo not drawn),18%,?,7.9µM*,10µM*,-18%
CC(C)c1cnc2c(c1SCc1ccc([N+](=O)[O-])cc1)c(=O)n(C)c(=O)n2C,.,.,5%,?,-19%
CC(=O)c1ccc(NC(=O)CSc2ccc3nnc(CCNS(=O)(=O)c4ccc(C)cc4)n3n2)cc1,.,.,3%,-15%,-14%
O=C1CC(SC(=Nc2ccccc2)Nc2ccccc2)C(=O)N1c1ccc(Cl)c(Cl)c1 (stereo not drawn),14%,-10%,7.9µM*,11%,?
CCCN1CCN(C(=O)Cn2c(-c3cccs3)cc3ccccc32)CC1,.,.,5%,-5%,-7%
CC(=O)N1CCCc2cc(S(=O)(=O)NCc3ccc(OC(C)C)cc3)ccc21,.,.,4%,4%,-4%
CN(C)CCCNc1cc(C(C)(C)C)nc2c(-c3ccccc3)cnn12,14%,?,?,?,22µM*[quencher]
CN(C)C1C(=O)C(C(N)=O)=C(O)[C@@]2(O)C(=O)C3=C(O)c4c(O)ccc(Cl)c4C(O)[C@H]3C[C@@H]12 (stereo partly drawn),0%,?,-3%,-6%,-9%
O=[N+]([O-])c1cccc(-c2cnc3ccccc3n2)c1,-4%,1%,4%,-19%,-13%
O=C(NNC(=S)Nc1ccc(Br)cc1)c1ccc(N2CCOCC2)c([N+](=O)[O-])c1,11%,-5%,?,13µM*,?
COc1ccccc1CNc1cc(C)nc2nc(-c3ccc(C)cc3)nn12,.,.,0%,0%,6%
CC(=O)OCC[n+]1c(C)n(-c2ccccc2)c2ccc(Cl)cc21,8.9µM*,-8%,-2%,-1%,6%
S=C(NCCc1ccccc1)Nc1ccc(Cl)cc1,3%,4%,?,-6%,?
CCc1ccc(C(=O)c2cn(CC(=O)Nc3cc(OC)ccc3OC)c3ccc(Cl)cc3c2=O)cc1,.,.,-10%,2%,-13%
COc1cccc(OCCNc2cc(N3CCCCC3)ccc2[N+](=O)[O-])c1,-13%,4%,-3%,?,?
O=C1/C(=C/c2ccc([N+](=O)[O-])cc2)C=C(c2ccccc2)N1c1ccc(O)cc1,30%,-7%,-5%,5.6µM*,11µM*[quencher]
Cc1ccc(O)c(C(=O)/C=C/c2ccc3c(c2)OCCO3)c1,0%,-3%,20%,16µM*,-9%
COc1ccc(Nc2nc(-c3cccs3)cs2)cc1,4%,-8%,4%,?,?
Cc1cc(NS(=O)(=O)c2ccc3nc(-c4ccccc4)[nH]c3c2)ccc1Br,.,.,7.9µM*,?,?
CC(=O)Nc1ccc(Br)c2ccccc12,41%,-4%,-2%,0%,-2%
COc1cc(N=Nc2cccc(S(N)(=O)=O)c2)c2ccccc2c1N,7%[14.2 µM],?,?,1.6µM*,10µM*[quencher]
SMILES,RGS12 GoLoco inh,KDM4E inh,Tau FP inhib,Tau ThT inhib,Tau fluor counter
CCC(=Nc1ccccc1O)C1=C(O)CC(c2ccccc2)CC1=O (stereo not drawn),11%,25µM*,-12%,?,?
CCOc1ccc(NC(=O)Cc2ccc(NC(=O)N3CCCCc4ccccc43)cc2)cc1,.,.,1%,5%,-4%
Cc1nn(-c2ccccc2)c2c1N(CCCC(=O)NC(C)c1ccccc1)C(=O)CS2 (stereo not drawn),.,.,-4%,4%,3%
COc1ccc(C(=O)Nc2nnc(SCc3cc(=O)n4cccc(C)c4n3)s2)cc1,.,.,3%,-9%,-3%
CCN1CCN(c2cc(C)c3cc(NC(=O)c4cccc(OC)c4)ccc3n2)CC1,1%,-1%,6%,.,?
COc1cc(/C=C/c2ccc3cccc([N+](=O)[O-])c3n2)ccc1OCC(=O)O,8%,-3%,7%,?,-3%
O=C(CC1Sc2ncnn2C1=O)Nc1ccc(Br)cc1 (stereo not drawn),-8%,2.2µM*,-7%,?,-5%
CCc1ccc(Sc2cc(C(=O)NCCCN3CCCC(C)C3)c3ccccc3n2)cc1 (stereo not drawn),.,.,0%,-14%,-17%
Cc1ccc(N2C(=O)[C@@H]3[C@H](C2=O)C2c4ccccc4C=CN2[C@@H]3C(=O)c2ccco2)cc1 (stereo partly drawn),118%,-3%,?,25µM*,-22%
O=C(N/N=C/c1ccc(N2CCOCC2)cc1)c1ccc(O)cc1,32%,?,9%,5µM*,-21%
N#CC12COC3(CCCCC3C1(C#N)C#N)OC2=N (stereo not drawn),-2%,?,?,14µM*,-22%
COC(=O)c1ccc([C@H]2Nc3ccc(S(=O)(=O)Nc4ccc(F)cc4)cc3[C@H]3C=CC[C@H]32)cc1,.,.,-5%,?,?
N#C/C(=N\Nc1ccc(Cl)cc1)C(=O)c1ccccc1,-8%,1%,10%,14µM*,?
Cc1ccccc1-c1nc(CS(=O)(=O)CC(=O)NCc2cccc(Cl)c2)c(C)o1,.,.,-3%,-16%,-19%
O=C(O)CCc1ccccc1OC(=O)c1ccccc1,0%,4%,-1%,.,6%
Cc1c(C)n(Cc2ccc(F)cc2)c2ccc(C(=O)Nc3ccc(Cl)cc3)cc12,.,.,-3%,-8%,?
COc1cc(/C=N/Nc2ccc([N+](=O)[O-])cc2S(=O)(=O)N2CCOCC2)cc(OC)c1OC,5%,-1%,-3%,?,?
Nc1ncc(N=Nc2cc(C(=O)O)ccc2Cl)s1,-2%,25µM*,?,14µM*,-28%
Cc1cc(=O)n2[nH]c(N)c(N=Nc3ccccc3F)c2n1,-6%,2%,10%,11µM*,-5%
Cc1ccc(-c2nc(N)sc2-c2ccccc2)cc1C,16%,5%,3%,?,10µM*[quencher]
O=C(/C=C/c1ccc([N+](=O)[O-])cc1)NCc1ccccn1,7%,-10%,7%,2%,6%
Cc1cc(Nc2cccc(C(F)(F)F)c2)nc2ccc(NC(=O)c3cncc(Br)c3)cc12,.,.,-8%,?,5µM*[quencher]
O=c1c2[nH]c3ccccc3c2nc(SCc2cccc(F)c2)n1-c1ccccc1,.,.,-13%,0%,-16%
CCOC(=O)[C@H](CCc1ccccc1)N[C@@H](C)C(=O)N1[C@H](C(=O)O)C[C@H]2CCC[C@@H]21,8.9µM*,4%[25.5 µM],.,.,.
COc1ccc(C(=O)c2cc([N+](=O)[O-])ccc2N2CCN(C)CC2)cc1,1%,1µM*,-13%,-3%,-13%
